BL2 CD40 inh = CD40 pathway inhibition in BL2 cells. BL2 NF-kB luciferase reporter, CD40L-induced, 4 h. inhibition, % at 10 µM. actives 0.94% (n = 83,000). AID 1053188;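 active = mean inhibition of at least 50% with a set share of replicates also reaching that level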
Large screens that a line does not name were inactive; [ ] = another dose, or the depositor's remark. This excerpt belongs to a sample that is enriched for hits.

COCC(=O)N1CC2(CCN(Cc3cccnc3)CC2)c2c(n(C)c3cc(OC)ccc23)[C@H]1CO	none
COc1ccc(S(=O)(=O)Nc2cccc3c2O[C@H](CN(C)C(=O)Nc2cccc4ccccc24)[C@@H](C)CN([C@H](C)CO)C3=O)cc1	none
CC(C)OC(=O)N(C)C[C@@H]1OCc2ccccc2-c2ccccc2C(=O)N([C@@H](C)CO)C[C@H]1C	none
CCCCCCN1Cc2ccccc2C1	none
Cc1nc(-c2ccc(F)cc2)c(CC(=O)N(C)CC(=O)Nc2ccccc2C(F)(F)F)s1	none
c1cc2c(cc1C1=NNC(=NC3CC3)SC1)OCCO2	BL2 CD40 inh 91.8
CCOC(=O)c1c(-c2ccc(C)o2)csc1NC(=O)COC(=O)c1cccs1	BL2 CD40 inh 80
CSCCC(NC(=O)c1ccco1)C(=O)N1CC(C)OC(C)C1 (stereo not drawn)	none
COc1cccc(-c2ccc3c(c2)[C@@H]2[C@@H](CCN2S(=O)(=O)c2ccccc2F)[C@@H](CO)N3C)c1	none
O=C(CC(F)(F)F)N1C[C@H]2[C@@H](c3ccccc31)[C@H](CO)N2CC1CCOCC1	none
O=C(c1cnccn1)N1C[C@H]2[C@@H](c3ccccc31)[C@@H](CO)N2CC1CCCC1	none
COc1ccccc1S(=O)(=O)N[C@@H]1CC[C@@H](CCn2cc(C3CCCC3)nn2)O[C@@H]1CO	none
O=C1C2C3C=CC(O3)C2C(=O)N1N=Cc1cccc2ccccc12 (stereo not drawn)	none
CC(C)NC(=O)N(C)C[C@H]1OCc2ccccc2-c2ccccc2C(=O)N([C@H](C)CO)C[C@@H]1C	none
Cc1ccnc(NC(=O)c2ccc(OCC3CCCO3)cc2)c1 (stereo not drawn)	BL2 CD40 inh 87
CCCCn1c(NC(=O)c2ccc(Br)o2)c(S(=O)(=O)c2ccccc2)c2nc3ccccc3nc21	BL2 CD40 inh 66
CN1CCN(C(=O)C[C@H]2CC[C@H]3[C@@H](COC[C@H](O)CN3C(=O)Nc3ccc4c(c3)OCO4)O2)CC1	none
O=C(CN(Cc1ccco1)C(=O)c1ccc(F)cc1)Nc1ccccc1Br	none
CC[n+]1c(/C=C(/C)SC)sc2ccccc21	none
Cc1ccc2oc(-c3cccc(NC(=O)C4CCCO4)c3)nc2c1 (stereo not drawn)	none
N#Cc1cccc(-c2ccc([C@@H]3[C@@H]4CN(S(=O)(=O)c5ccc(-c6ccccc6)cc5)C[C@H]3N4)cc2)c1	BL2 CD40 inh 61
O=C(C1CC1)N1C[C@@H]2[C@H](c3ccccc31)[C@@H](CO)N2Cc1ccccc1Cl	none
CCCC1(CCC)NC(=O)N(CC(=O)Nc2ccc(Cl)c(S(=O)(=O)N3CCOCC3)c2)C1=O	none
Cn1cnc(CCNC(=O)C[C@@H]2CC[C@@H]3[C@H](COC[C@@H](O)CN3C(=O)Nc3ccc(C(F)(F)F)cc3)O2)c1	BL2 CD40 inh 51.7[25 µM]
C[C@H]1CCCCO[C@H](CN(C)Cc2ccncc2)[C@@H](C)CN([C@@H](C)CO)C(=O)c2cc(NC(=O)c3ccncc3)ccc2O1	none
Cc1c(C(=O)c2ccccc2C(=O)O)sc2ccccc12	none
Cc1ccc(S(=O)(=O)N(C)C[C@@H]2OCCCC[C@@H](C)Oc3ccc(NS(C)(=O)=O)cc3C(=O)N([C@@H](C)CO)C[C@@H]2C)cc1	none
O=C(C1CCCC1)N1CC(=O)N2[C@H](CO)[C@@H](c3ccc(-c4ccccc4F)cc3)[C@@H]2C1	none
O=C(c1cccc(F)c1)N1CCCCN2[C@H](CO)[C@@H](c3ccc(C#CC4(O)CCCC4)cc3)[C@@H]2C1	none
C[C@H](CO)N1C[C@H](C)[C@H](CN(C)Cc2ccccc2C(F)(F)F)OCc2ccccc2-c2ccccc2C1=O	none
Cc1ccccc1S(=O)(=O)N1[C@H](C#N)[C@H](c2ccc(C#CC3CCCC3)cc2)[C@H]1CO	BL2 CD40 inh 40
COc1ccccc1-c1ccc([C@@H]2[C@@H](C#N)N(C(=O)C3CCC3)[C@@H]2CO)cc1	none
C[C@H]1CN([C@@H](C)CO)C(=O)c2c(c3ccccc3n2C)-c2ccccc2CO[C@H]1CN(C)S(=O)(=O)c1ccc([N+](=O)[O-])cc1	BL2 CD40 inh 73[25 µM]
Cc1ccc(NC(=O)CNC(=O)c2ccc(Oc3ccccc3)cc2)nc1	none
Cc1noc(C)c1S(=O)(=O)Nc1ccc2c(c1)CC(=O)N([C@@H](C)CO)C[C@@H](C)[C@@H](CN(C)Cc1ccc(Oc3ccccc3)cc1)O2	BL2 CD40 inh 74[25 µM]
C[C@H](CO)N1C[C@H](C)[C@H](CN(C)C(=O)Nc2ccc3c(c2)OCO3)OCCCC[C@H](C)Oc2ccc(NS(=O)(=O)c3cccs3)cc2C1=O	none
COc1ccccc1NC(=O)N1C[C@@H](O)COC[C@@H]2O[C@H](CC(=O)NCCc3ccncc3)CC[C@H]21	none
C/C=C/c1cccc(-c2nc(C(=O)NC3Cc4ccccc4C3)cc3c2[C@H](CCO)N(C(C)=O)C3)c1	none
COc1ccc(C=C(C(=O)c2ccccc2)C(=O)c2ccccc2)cc1	none
CC(C)[C@H]1CC=CC[C@@H](C)Oc2ccccc2C(=O)N(C)[C@H](Cc2ccccc2)C(=O)N1 (mixture of isomers)	none
C[C@@H]1CN([C@H](C)CO)C(=O)c2c(c3ccccc3n2C)-c2ccccc2CO[C@H]1CN(C)C(=O)Nc1ccc(-c2ccccc2)cc1	none
CCOC(=O)c1c(-c2ccc(C)o2)csc1NC(=O)CN1CCOCC1	none
CNc1ccc(C(=O)OCC(=O)NC(=O)NC2CCCCC2)cc1[N+](=O)[O-]	none
CCn1cc(S(=O)(=O)Nc2ccc3c(c2)OCCO3)cn1	BL2 CD40 inh 75.9
COc1ccccc1CN(C)C[C@H]1OCc2ccccc2-c2ccccc2C(=O)N([C@@H](C)CO)C[C@H]1C	none
CC(C)(C)n1ncc2c(=O)n(CC(=O)OCc3ccccc3)cnc21	BL2 CD40 inh 98
CCN(CC)c1ccc(C(=O)O)cc1	none
N#C[C@@H]1[C@@H](c2ccccc2-c2ccccc2)[C@@H](CO)N1C(=O)NC1CCCC1	BL2 CD40 inh 53.3[25 µM]
COc1ccc(C#Cc2ccc([C@@H]3[C@@H](CO)N4CCCCN(C)C[C@H]34)cc2)cc1	none
CC[N+]1(C)CCC(O)(c2ccc(OC)cc2)C(C(=O)c2ccc(OC)cc2)C1 (stereo not drawn)	BL2 CD40 inh 97
O=C1NCCSC1c1ccccc1 (stereo not drawn)	none
C[C@H]1CN([C@@H](C)CO)C(=O)c2ccccc2-c2ccccc2CO[C@H]1CN(C)Cc1ccccc1C(F)(F)F	none
N#C[C@@H]1[C@H](c2ccc(C3=CCCC3)cc2)[C@H](CO)N1C(=O)Nc1ccccc1F	none
CC(=NNc1nc2ccccc2o1)c1ncccn1	BL2 CD40 inh 80
Cn1cnc(CCNC(=O)C[C@@H]2CC[C@@H]3[C@H](COC[C@H](O)CN3C(=O)Nc3ccc(C(F)(F)F)cc3)O2)c1	none
O=C(c1ccccn1)N1C[C@@H]2[C@H](c3ccccc31)[C@H](CO)N2C(=O)Nc1ccccc1Cl	none
O=C(Cc1ccc(-c2ccccc2)cc1)Nc1ncccc1O	none
O=C(O)C[C@H]1C[C@H]2c3cc(NC(=O)Cc4ccncc4)ccc3O[C@H]2[C@@H](CO)O1	none
CC1CN(Cc2ccccc2)C(=O)N(c2ccccc2)C1=O (stereo not drawn)	none
COc1ccc(CN(CCC(c2ccc(F)cc2)C2CCOC(C)(C)C2)C(=O)c2ccco2)cc1 (stereo not drawn)	BL2 CD40 inh 37
CCOc1cc(N2CCOCC2)c(OCC)cc1NC(=O)CSc1ncccc1C(=O)O	none
CC(=O)NCCc1ccc(C(=O)COC(=O)C2CCCCC2)cc1	BL2 CD40 inh 54
Cc1ccc(C)c(N(CC(=O)N(C)C)S(C)(=O)=O)c1	none
Cc1cnc(NC(=O)COc2ccc3c(c2)CCC3)s1	none
COc1ccc(OCCOCCN2CCOCC2)cc1	none
CC(=O)N1[C@@H]2Cn3c(cccc3=O)[C@H]1[C@@H](C(=O)N1CCc3ccccc3C1)[C@@H]2CO	none
Cc1cc(C)nc(NC(N)=NCCc2ccccc2)n1	none
Cc1c(CCOC(=O)C23CC4CC(CC(C)(C4)C2)C3)sc[n+]1CC(=O)c1ccccc1	none
COc1ccc(NC(=O)N2C[C@@H]3N[C@H](C2)[C@@H]3c2ccc(-c3ccc(OC)cc3)cc2)cc1	BL2 CD40 inh 63.2
